# Bioassay records deposited in PubChem by several laboratories.
# MITF TRPM1 HTS: activators of MITF-driven TRPM1 promoter activity in SK-MEL-5 cells. SK-MEL-5 TRPM1-promoter luciferase, 24 h; % of positive control, neutral wells = 0. activation, % at 12.5 µM. 300,000 compounds, 0.75% hits. AID 588334;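 active means mean activation of at least 80% with every replicate also reaching 80%; inconclusive means mean reaches 80% but some replicate falls short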
# GAA850 FXN act: frataxin GAA850 promoter activation | 360,000 compounds, 0.56% hits | HEK293 lucGAA850 FXN promoter luciferase reporter, 24 h; percent of 10 µM SAHA response | activation, % at 6 µM | AID 540364;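 active means activation above the average of all compounds screened plus 3 SD, cutoff fixed separately per campaign, cut at about 7.5% in these data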
# esBAF inh: blocks esBAF chromatin remodeling in mouse ES cells; Bmi1-luciferase knock-in reporter, 24 h; 100% = twice the neutral-well signal; reporter increase, % at 12.5 µM; 350,000 compounds, 2% hits; AID 602393; in the data active means activation above about 40%; inconclusive means no clear call, values can overlap the other calls;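 further: a rise in the Bmi1 reporter signal indicates esBAF inhibition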
# Wnt bcat act: activators of Wnt/beta-catenin signaling; Wnt/beta-catenin reporter cell assay, activator, plate reader; AID 743398; activation, % at 9.35 µM; 300,000 compounds, 1.2% hits; in the data active means activation above about 30%, passing the limit was not always enough; inconclusive means no clear call, values can overlap the other calls
# AHR activator: activators of human aryl hydrocarbon receptor. 320,000 compounds, 2.5% hits. P35869. activation, % at 5 µM. AHR-responsive luciferase reporter cells, luminescence. AID 2796; in the data active means activation above about 47%
# Target sequence (P35869 whole entry, looked up): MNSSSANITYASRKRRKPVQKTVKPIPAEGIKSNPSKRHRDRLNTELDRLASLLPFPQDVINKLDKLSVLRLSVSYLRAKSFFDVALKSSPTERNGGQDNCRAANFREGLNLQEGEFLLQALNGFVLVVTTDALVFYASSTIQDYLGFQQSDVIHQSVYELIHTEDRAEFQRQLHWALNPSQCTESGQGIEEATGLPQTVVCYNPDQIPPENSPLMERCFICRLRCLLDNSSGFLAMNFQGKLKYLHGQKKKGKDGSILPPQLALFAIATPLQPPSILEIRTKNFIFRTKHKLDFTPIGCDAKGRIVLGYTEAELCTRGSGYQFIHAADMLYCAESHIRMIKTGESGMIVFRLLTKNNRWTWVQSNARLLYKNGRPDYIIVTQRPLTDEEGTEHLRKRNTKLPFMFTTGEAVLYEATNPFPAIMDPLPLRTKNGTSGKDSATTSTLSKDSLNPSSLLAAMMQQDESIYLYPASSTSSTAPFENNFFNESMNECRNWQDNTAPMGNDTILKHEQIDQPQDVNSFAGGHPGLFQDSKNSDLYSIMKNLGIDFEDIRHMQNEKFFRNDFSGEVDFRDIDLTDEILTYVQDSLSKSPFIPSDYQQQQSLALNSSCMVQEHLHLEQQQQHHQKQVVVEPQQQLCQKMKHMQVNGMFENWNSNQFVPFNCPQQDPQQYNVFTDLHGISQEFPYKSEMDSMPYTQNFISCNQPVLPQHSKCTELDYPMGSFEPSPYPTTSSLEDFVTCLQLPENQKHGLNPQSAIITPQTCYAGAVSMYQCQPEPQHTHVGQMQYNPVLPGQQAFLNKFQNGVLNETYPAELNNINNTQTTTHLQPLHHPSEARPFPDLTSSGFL
# A number is an active result; – = inactive; ? = inconclusive; · = no result shown. Shown are actives, neighbours in structure and some others; about 4.2% of the full set was active somewhere.
SMILES,MITF TRPM1 HTS,GAA850 FXN act,esBAF inh,Wnt bcat act,AHR activator
O=C(c1ccccc1)N1CCN(C(=O)c2cc3ccccc3oc2=O)CC1,·,–,–,–,–
O=C(CC(Nc1ccc(Cl)cc1Cl)C(=O)O)c1ccccc1 (stereo not drawn),–,–,·,–,–
Cc1cccn2c(=O)c3cc(C(=O)NC4CCCC4)c(=N)n(C4CCCC4)c3nc12,–,–,–,·,54
c1ccc(-c2csc(-c3ccncc3)n2)cc1,–,–,–,–,–
C[C@@H]1CN([C@@H](C)CO)C(=O)c2cc(C3=CCCC3)cnc2O[C@H]1CN(C)C(=O)NC1CCCC1,·,·,–,·,·
CN(Cc1cnn(C)c1)C(=O)c1cc(COc2c(F)cccc2F)on1,–,–,47,·,–
c1ccc2c(-c3nc4ccccc4[nH]3)cccc2c1,·,–,·,–,·
Cc1cccc(C(=O)Nc2ccc3c(c2)ncn3C)c1,125,–,–,–,–
c1ccc(-c2noc(-c3cccc4ccccc34)n2)cc1,–,–,75.6,·,51.0
O=C(CNc1ccccc1F)Nc1cccc2ccccc12,–,–,63.8,–,–
COc1cccc(CNC(=O)C[C@@H]2CC[C@H](NC(=O)C3CCOCC3)[C@H](CO)O2)c1,·,·,–,·,·
O=C(c1ccc2oc(CCc3ccccc3)nc2c1)N1CCC(O)CC1,92,–,–,–,–
O=C(Nc1ccccc1Cl)c1cc(C2CCCCN2S(=O)(=O)c2ccccc2)on1 (stereo not drawn),·,–,–,–,·
O=C(N/N=C/c1cccc(OCc2ccccc2)c1)c1cccs1,·,–,46,39,–
CCCCc1nc2cc(C(=O)NC(C)c3cnn(C)c3)ccc2o1 (stereo not drawn),–,–,61,–,–
O=[N+]([O-])c1ccc(C=NN2CCCCCC2)cc1,–,–,69,60,·
C/C(=C\C(=O)c1ccc(C)o1)Nc1ccc2c(c1)OCO2,–,–,66,·,–
COc1ccc(/C=N\NC(=O)c2ccccc2)cc1COc1ccccc1,–,–,–,–,–
COC(=O)c1c(NC(=O)CN2CCOCC2)sc2c1CCC(C)C2 (stereo not drawn),?,–,62,·,–
COc1ccc(-c2cc3cc(OC)c(OC)cc3c(C)n2)cc1,–,–,–,–,82
O=C(COc1ccccc1)N1CCc2ccccc21,–,–,·,·,–
Cc1ccc(-c2nc3c(Cl)cc(Cl)cc3c(=O)n2O)cc1,–,–,–,–,65.5
COc1ccc(CCNC(=O)C(=O)NCc2ccccn2)cc1,–,–,–,37,–
CC(=O)Nc1ccc(S(=O)(=O)C(C#N)c2nc3ccccc3nc2NCCCO)cc1 (stereo not drawn),–,–,–,–,–
O=c1c2cc(N3CCOCC3)ccc2[nH]c(=S)n1Cc1ccc(Cl)cc1,–,–,54,·,–
SMILES,MITF TRPM1 HTS,GAA850 FXN act,esBAF inh,Wnt bcat act,AHR activator
Cc1nc2cc(C(=O)O)ccc2s1,–,–,73.2,·,–
O=[N+]([O-])c1ccc2c3n([n+]([O-])c2c1)CCN=C3c1ccc(Cl)cc1,–,–,–,–,48.1
Cc1cccc(-n2ncc3c(NCCCO)ncnc32)c1,–,–,–,40,–
O=C(CCn1cccn1)N1CCCC(N2CCN(c3cccc(C(F)(F)F)c3)CC2)C1 (stereo not drawn),–,–,–,32,–
CCCn1cccc(C(=O)Nc2ccc(OC)cc2)c1=O,–,–,–,–,75
C=CCN(CC(=O)Nc1cccnc1)S(=O)(=O)c1ccc(Cl)cc1,–,–,–,37.1,–
Cc1cc(C(=O)Nc2ccc(Br)cc2)cs1,–,–,·,45.0,–
COCCCOc1ccnc(CS(=O)c2nc3ccccc3[nH]2)c1C (stereo not drawn),–,–,–,–,–
CCCCCCn1c(O)c(/C=C2\C=NN=C2c2ccccc2)sc1=S,–,–,·,–,–
Cc1ccc2cc(NC(=O)c3ccccc3C)ccc2n1,100,–,?,–,–
Nc1c(-c2ccccc2)n[nH]c1-c1ccccc1,–,–,–,–,134.4
Nc1c2c(nc3sc4c(c13)CCCC4)CCCCCC2,–,–,–,?,49
Cc1ccc(-n2ncc3c(NCc4ccccc4)ncnc32)cc1,–,–,–,·,–
Cc1cccc(NC(=O)c2cc(-c3cc(Cl)ccc3O)n[nH]2)c1,108,–,71,·,–
COc1ccc(CNC(=O)c2csc3c2CCCC3)cc1,–,–,–,–,–
Cc1noc(C)c1NC(=O)N(C)C[C@H]1Oc2ccc(NC(=O)Cc3ccccc3)cc2CC(=O)N([C@@H](C)CO)C[C@@H]1C,·,·,–,·,·
CCC(=O)N(C)C[C@H]1Oc2ncc(-c3ccccc3OC)cc2C(=O)N([C@@H](C)CO)C[C@H]1C,·,·,–,·,·
CC(=O)Nc1ccc2c(c1)C(=O)N(C)[C@H]1CC[C@H](CC(=O)Nc3cccc(Cl)c3)O[C@@H]1CO2,·,·,–,·,·
CO[C@H]1CN(C)C(=O)c2ccc(NC(=O)c3ccc(Oc4ccccc4)cc3)cc2OC[C@H](C)NC[C@H]1C,·,·,–,·,·
Cc1cccc(C(=O)Nc2ccc3c(c2)nc(C)n3C)c1,–,–,–,–,–
COc1ccc(-c2ccc(C(=O)Nc3ccc4c(c3)OCO4)c3occc23)c(C)c1,·,–,59,–,·
CSc1ccccc1NC(=O)c1ccc([N+](=O)[O-])cc1,–,–,·,–,–
CC(=O)Nc1sc(C)c(C)c1C(=O)OCCOc1ccccc1,–,–,55,–,–
CCn1c2ccccc2c2cc(NC(=O)CSc3nnc(-c4ccc(OC)cc4)n3N)ccc21,–,–,–,·,48.5
COc1ccc(Cl)cc1Nc1nc(C)cc(C)c1C(N)=O,–,–,–,·,59
SMILES,MITF TRPM1 HTS,GAA850 FXN act,esBAF inh,Wnt bcat act,AHR activator
COc1ccc(-c2cc(N)n(S(=O)(=O)Cc3ccccc3)n2)c(OC)c1,–,–,–,–,62.3
COCC(=O)Nc1ccc2c(c1)[C@H]1C[C@@H](CC(=O)NCc3ccccc3)O[C@H](CO)[C@H]1O2,·,·,–,·,·
COCCNC(=O)c1cc(-c2ccccc2OC)on1,–,–,?,–,–
O=[N+]([O-])c1ccc(CSc2nc3ccccc3o2)cc1,97.5,–,·,–,–
Cc1cccc(-c2noc(CCC(=O)NCc3ccccc3)n2)c1,·,–,–,–,–
CN(C)S(=O)(=O)Oc1cc(Cl)ccc1C(=O)Nc1ccc(F)cc1F,–,–,·,–,74.0
Cc1cnc(NC(=O)Cc2ccc(S(=O)(=O)N3CCOCC3)s2)s1,–,–,·,–,–
C[C@@H]1CN([C@H](C)CO)C(=O)c2cccc(NS(=O)(=O)c3ccc(Cl)cc3)c2O[C@H]1CN(C)C(=O)Nc1ccccc1,·,·,–,·,·
